Experimental data from the supplement of paper PMC7411054.
Counter-ions that a name gives are not always drawn.

Experiments:
Test in all cases: lowest phenotypically active concentration; higher = less potent
Details in all cases: treatment time: 24 h
[1] = tested on: HepG2-GM130-SQSTM1
Outline: (§1)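 Cells from fifteen gene-edited reporter lines (A549, HepG2 and WPMY1) were treated for 24 h at 0.3, 1, 3 or 9 µM and imaged live, four wells per condition. Features were normalised per well to solvent control wells. A condition deviated if ≥3 of 4 wells passed the 95th percentile of control Euclidean distances and was reproducible if its median replicate Pearson correlation beat the 95th percentile of non-replicates; phenotypic activity needed both.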

[2] = tested on: HepG2-TP53BP1-CLTA
Outline: as §1

[3] = tested on: HepG2-TUBA1B-RELA
Outline: as §1

[4] = tested on: WPMY1-CANX-COX4
Outline: as §1

[5] = tested on: WPMY1-TUBA1B-RELA
Outline: as §1

[6] = tested on: WPMY1-ACTB-RAB5A
Outline: as §1

[7] = tested on: WPMY1-TP53BP1-CLTA
Outline: as §1

[8] = tested on: HepG2-CANX-COX4
Outline: as §1

[9] = tested on: A549-TP53BP1-CLTA
Outline: as §1

[10] = tested on: A549-CANX-COX4
Outline: as §1

CC[C@H](CO)Nc1nc(Nc2cccc(-c3ccccn3)c2)c2ncn(C(C)C)c2n1 [(R)-DRF053 dihydrochloride]
lowest phenotypically active concentration [1]: 9 µM
lowest phenotypically active concentration [2]: 9 µM
lowest phenotypically active concentration [3]: 9 µM
lowest phenotypically active concentration [4]: 9 µM
lowest phenotypically active concentration [5]: 9 µM

O=C(CCCCCCC(=O)Nc1ccc([C@H]2O[C@@H](CSc3nc(-c4ccccc4)c(-c4ccccc4)o3)C[C@@H](c3ccc(CO)cc3)O2)cc1)NO [Tubacin]
lowest phenotypically active concentration [6]: 9 µM
lowest phenotypically active concentration [4]: 9 µM
lowest phenotypically active concentration [7]: 9 µM
lowest phenotypically active concentration [5]: 9 µM

COc1ccc(CCc2nc3cc(-c4c(C)noc4C)ccc3n2C[C@H](C)N2CCOCC2)cc1Cl
lowest phenotypically active concentration [8]: 9 µM
lowest phenotypically active concentration [1]: 9 µM
lowest phenotypically active concentration [2]: 9 µM
lowest phenotypically active concentration [3]: 9 µM
lowest phenotypically active concentration [6]: 9 µM
lowest phenotypically active concentration [5]: 9 µM

N#Cc1ccc2ncnc(NCCc3ccccc3)c2c1 [Senexin A]
lowest phenotypically active concentration [8]: 9 µM
lowest phenotypically active concentration [6]: 1 µM
lowest phenotypically active concentration [4]: 3 µM
lowest phenotypically active concentration [5]: 3 µM

CC(C)c1c(C(=O)Nc2ccccc2)c(-c2ccccc2)c(-c2ccc(F)cc2)n1CC[C@@H](O)C[C@@H](O)CC(=O)O [atorvastatin]
lowest phenotypically active concentration [8]: 9 µM
lowest phenotypically active concentration [1]: 3 µM
lowest phenotypically active concentration [2]: 9 µM
lowest phenotypically active concentration [3]: 3 µM
lowest phenotypically active concentration [6]: 1 µM
lowest phenotypically active concentration [4]: 3 µM
lowest phenotypically active concentration [7]: 9 µM
lowest phenotypically active concentration [5]: 3 µM

COc1cc2c(cc1OC)-c1c/c(=N/c3c(C)cc(C)cc3C)n(C)c(=O)n1CC2 [Trequinsin hydrochloride]
lowest phenotypically active concentration [8]: 9 µM
lowest phenotypically active concentration [6]: 9 µM
lowest phenotypically active concentration [4]: 9 µM
lowest phenotypically active concentration [7]: 9 µM
lowest phenotypically active concentration [5]: 9 µM

CC(C)(C)n1nc(-c2ccc(Cl)cc2)c2c(N)ncnc21
lowest phenotypically active concentration [2]: 3 µM

CN1c2ccc([N+](=O)[O-])cc2N=C(c2ccc(C(=O)O)cc2)c2cc3c(cc21)C(C)(C)CCC3(C)C
lowest phenotypically active concentration [3]: 9 µM

O=C(/C=C/c1ccc2ccccc2n1)c1ccncc1
lowest phenotypically active concentration [1]: 9 µM
lowest phenotypically active concentration [3]: 9 µM
lowest phenotypically active concentration [6]: 9 µM
lowest phenotypically active concentration [7]: 9 µM
lowest phenotypically active concentration [5]: 9 µM

Cc1ccc(NC(=O)c2cccc(C(C)(C)C#N)c2)cc1Nc1ccc2ncn(C)c(=O)c2c1
lowest phenotypically active concentration [9]: 1 µM
lowest phenotypically active concentration [8]: ≤ 0.3 µM
lowest phenotypically active concentration [1]: ≤ 0.3 µM
lowest phenotypically active concentration [2]: ≤ 0.3 µM
lowest phenotypically active concentration [3]: ≤ 0.3 µM
lowest phenotypically active concentration [6]: 3 µM
lowest phenotypically active concentration [4]: 9 µM
lowest phenotypically active concentration [7]: 9 µM

Cn1cc(-c2cnc3ccc4ccc(CS(=O)(=O)NCc5ccccn5)cc4c(=O)c3c2)cn1
lowest phenotypically active concentration [4]: 3 µM

O=C(Nc1ccncc1)c1cc([N+](=O)[O-])ccc1Cl
lowest phenotypically active concentration [9]: 9 µM
lowest phenotypically active concentration [8]: 3 µM
lowest phenotypically active concentration [1]: 9 µM
lowest phenotypically active concentration [2]: 9 µM
lowest phenotypically active concentration [3]: 9 µM
lowest phenotypically active concentration [4]: 9 µM
lowest phenotypically active concentration [5]: 9 µM

CCOC(=O)c1c2c3c(cccc3[nH]c1=O)C(=O)c1ccccc1-2
lowest phenotypically active concentration [2]: ≤ 0.3 µM

CCC(C)(C)C(=O)O[C@H]1C[C@@H](C)C=C2C=C[C@H](C)[C@H](CC[C@@H]3C[C@@H](O)CC(=O)O3)[C@H]21 [Simvastatin]
lowest phenotypically active concentration [9]: 9 µM
lowest phenotypically active concentration [8]: 1 µM
lowest phenotypically active concentration [1]: 1 µM
lowest phenotypically active concentration [2]: 3 µM
lowest phenotypically active concentration [3]: 1 µM
lowest phenotypically active concentration [6]: ≤ 0.3 µM
lowest phenotypically active concentration [4]: 1 µM
lowest phenotypically active concentration [7]: 3 µM
lowest phenotypically active concentration [5]: 3 µM

CCN1/C(=C/C(C)=O)Sc2ccc(O)cc21
lowest phenotypically active concentration [9]: 9 µM
lowest phenotypically active concentration [6]: 9 µM
lowest phenotypically active concentration [7]: 9 µM

COc1cc(OC)c2c(=O)[nH]c(-c3cc(C)c(OCCO)c(C)c3)nc2c1 [apabetalone]
lowest phenotypically active concentration [8]: 9 µM
lowest phenotypically active concentration [1]: 9 µM
lowest phenotypically active concentration [7]: 9 µM
lowest phenotypically active concentration [5]: 9 µM

Fc1ccccc1Nc1nc2nonc2nc1Nc1ccccc1F
lowest phenotypically active concentration [2]: 9 µM
lowest phenotypically active concentration [3]: 9 µM
lowest phenotypically active concentration [6]: 9 µM
lowest phenotypically active concentration [4]: 9 µM

CNC(=O)c1cc(Oc2ccc(NC(=O)Nc3ccc(Cl)c(C(F)(F)F)c3)c(F)c2)ccn1 [regorafenib]
lowest phenotypically active concentration [9]: 9 µM
lowest phenotypically active concentration [8]: 3 µM
lowest phenotypically active concentration [1]: ≤ 0.3 µM
lowest phenotypically active concentration [2]: ≤ 0.3 µM
lowest phenotypically active concentration [3]: ≤ 0.3 µM
lowest phenotypically active concentration [7]: 9 µM

O=S(=O)(c1cccc2cnccc12)N1CCNCC1
lowest phenotypically active concentration [9]: 9 µM
lowest phenotypically active concentration [8]: 3 µM
lowest phenotypically active concentration [1]: 3 µM
lowest phenotypically active concentration [2]: 9 µM
lowest phenotypically active concentration [3]: 3 µM
lowest phenotypically active concentration [6]: 9 µM
lowest phenotypically active concentration [4]: 9 µM
lowest phenotypically active concentration [7]: 9 µM
lowest phenotypically active concentration [5]: 3 µM

CCC(=O)N1CCOc2c(cc(-c3ccc(OC)c(OC)c3)cc2OC[C@H]2CCCN(C)C2)C1
lowest phenotypically active concentration [8]: 9 µM
lowest phenotypically active concentration [3]: 9 µM
lowest phenotypically active concentration [4]: 9 µM

N=C1NC(=O)/C(=C\c2ccc(O)cc2)S1 [Mirin]
lowest phenotypically active concentration [6]: 9 µM

Cc1cccc(-c2nn(C(=S)Nc3ccccc3)cc2-c2ccnc3ccccc23)n1
lowest phenotypically active concentration [10]: 9 µM
lowest phenotypically active concentration [8]: 3 µM
lowest phenotypically active concentration [1]: 9 µM
lowest phenotypically active concentration [2]: 9 µM
lowest phenotypically active concentration [3]: 9 µM
lowest phenotypically active concentration [6]: 9 µM
lowest phenotypically active concentration [4]: 9 µM
lowest phenotypically active concentration [7]: 1 µM
lowest phenotypically active concentration [5]: 9 µM

Cc1c[nH]c2ncnc(-c3ccc(NC(=O)N(CCO)c4ccccc4)cc3)c12
lowest phenotypically active concentration [5]: 9 µM

CC(C)(C)c1ccc(S(=O)(=O)/C=C/C#N)cc1
lowest phenotypically active concentration [1]: 9 µM
lowest phenotypically active concentration [3]: 9 µM
lowest phenotypically active concentration [4]: 9 µM
lowest phenotypically active concentration [7]: 9 µM

O=C(O/N=C1\c2ccccc2-c2nc3ccccc3nc21)c1ccco1
lowest phenotypically active concentration [6]: 9 µM
lowest phenotypically active concentration [4]: 9 µM
lowest phenotypically active concentration [7]: 9 µM
lowest phenotypically active concentration [5]: 3 µM

O=c1cc(N2CCOCC2)oc2c(-c3ccccc3)cccc12
lowest phenotypically active concentration [9]: 9 µM
lowest phenotypically active concentration [1]: 9 µM
lowest phenotypically active concentration [2]: 9 µM
lowest phenotypically active concentration [3]: 9 µM
lowest phenotypically active concentration [6]: 9 µM
lowest phenotypically active concentration [4]: 9 µM
lowest phenotypically active concentration [7]: 9 µM

Nc1ncnc2c1nc(Br)n2[C@@H]1O[C@@H]2COP(=O)(O)O[C@H]2[C@H]1O [8-Bromo-cAMP, sodium salt]
lowest phenotypically active concentration [4]: 9 µM

Cc1cc(C(C)Nc2ccccc2)c2nc(N3CCOCC3)cc(=O)n2c1 (configuration not stated)
lowest phenotypically active concentration [4]: 9 µM
